In general, AC50 refers to the concentration giving half of the maximal activity seen.

Each structure is given as a SMILES string. Calls of active or inactive are those of the source. How the source made its calls: active means hit-call score of the fitted dose curve at least 0.9, where 1 is the maximum; inactive means score below 0.9.

Sequence of Transcription factor Sp1 (Homo sapiens) (P08047 whole entry, looked up): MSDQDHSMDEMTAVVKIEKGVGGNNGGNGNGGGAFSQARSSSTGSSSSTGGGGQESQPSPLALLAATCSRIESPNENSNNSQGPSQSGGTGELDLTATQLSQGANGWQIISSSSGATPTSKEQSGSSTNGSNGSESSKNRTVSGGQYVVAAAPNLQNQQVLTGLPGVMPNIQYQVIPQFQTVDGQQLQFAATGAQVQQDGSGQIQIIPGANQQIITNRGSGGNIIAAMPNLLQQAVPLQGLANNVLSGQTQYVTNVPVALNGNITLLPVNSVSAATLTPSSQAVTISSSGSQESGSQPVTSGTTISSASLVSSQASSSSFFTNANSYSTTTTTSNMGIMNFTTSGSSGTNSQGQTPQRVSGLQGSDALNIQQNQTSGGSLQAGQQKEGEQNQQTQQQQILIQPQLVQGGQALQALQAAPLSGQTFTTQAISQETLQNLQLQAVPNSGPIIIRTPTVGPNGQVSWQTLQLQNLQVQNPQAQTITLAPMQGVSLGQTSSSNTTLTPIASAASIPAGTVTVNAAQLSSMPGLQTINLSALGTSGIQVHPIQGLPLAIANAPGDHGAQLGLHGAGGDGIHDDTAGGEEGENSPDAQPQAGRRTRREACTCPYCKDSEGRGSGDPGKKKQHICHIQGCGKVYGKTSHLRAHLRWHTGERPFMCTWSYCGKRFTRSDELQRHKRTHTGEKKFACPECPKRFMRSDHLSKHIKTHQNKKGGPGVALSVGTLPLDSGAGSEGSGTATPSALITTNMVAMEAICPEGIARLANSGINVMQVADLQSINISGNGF

For this assay, the target named is Transcription factor Sp1 (Homo sapiens) (UniProt P08047). Put plainly: ATG_Sp1_CIS: Attagene CIS-FACTORIAL HepG2 Assay for human Specificity Protein 1 (Sp1) (AID 2282961). The note with it: HepG2 Sp1 cis-reporter transcription, actives raise or lower the signal. The protocol:
ATG_CIS is a cell-based, multiplexed-readout assay that uses HepG2, a human liver cell line, with measurements taken at 24 hours after chemical dosing in a 24-well plate.ATG_Sp1_CIS is one of 52 assay component(s) measured or calculated from the ATG_CIS assay. It is designed to make measurements of mRNA induction, a form of inducible reporter, as detected with fluorescence intensity signals by Reverse transcription polymerase chain reaction (RT-PCR) and Capillary electrophoresis technology.Data from the assay component ATG_Sp1_CIS was analyzed into 1 assay endpoint. This assay endpoint, ATG_Sp1_CIS, was analyzed with bidirectional fitting relative to DMSO as the negative control and baseline of activity. Using a type of inducible reporter, measures of mRNA for gain or loss-of-signal activity can be used to understand the reporter gene at the transcription factor-level as they relate to the gene SP1. Furthermore, this assay endpoint can be referred to as a primary readout, because this assay has produced multiple assay endpoints where this one serves a reporter gene function. To generalize the intended target to other relatable targets, this assay endpoint is annotated to the dna binding intended target family, where the subfamily is zinc finger.
Human liver HepG2 cells are transiently transfected with multiple reporter transcription units (MRTUs) in 6-well plates using FuGene 6 reagent (Roche; 3 ml FuGene/1 mg DNA). The MRTU constructs are regulated by a cis-regulating element (promoter). […] A major difference between the CIS and TRANS system is that in CIS activities of endogenous TFs are measured, whereas the TRANS assay evaluates changes in activities of exogenous, chimeric NR-Gal4 proteins. […] At the end of 24 hour incubation, total RNA was isolated using TriZol reagent (Invitrogen). The isolated RNA is then reverse-transcribed using oligo(dT) primer and Mo-MLV reverse transcriptase (Invitrogen) with DNAse I (Ambion) treatment for 30 min. The one-tenth of the produced cDNA was amplified by PCR using Taq DNA polymerase (Invitrogen) and two reporter sequence-specific primers. The PCR products were fluorescently labeled by primer extension with 6-arboxyfluorescein (6-FAM) 5'-labeled reporter sequence-specific primer (2 min at 95 C, 20 s at 68 C and 10 min at 72 C) and these products were digested with 5U of HpaI (New England Biolabs) for 2h at 37 C. The fragments were purified using Qiaquick PCR columns (Qiagen), analyzed on an ABI 3130xL genetic analyzer (Applied Biosystems) with peak positions identified by using a set of X-rhodamine (ROX)-labeled MapMarker1000 molecular weight standards (BioVentures). The raw capillary electrophoresis data was processed using Attagraph software (Attagene).
Turning to `C[C@@H]1CCN(C(=O)[C@H](CCCN=C(N)N)NS(=O)(=O)c2cccc3c2NC[C@H](C)C3)[C@@H](C(=O)O)C1`, the result was inactive.

As to `CC(C)(N=C=O)c1cccc(C(C)(C)N=C=O)c1`, the molecule was called inactive.

For `BrCc1cccc(Oc2ccccc2)c1`, the result was inactive.

In the case of `ClC(c1ccccc1)(c1ccccc1)c1ccccc1`, the call was inactive.

On to `NCCNc1cccc2ccccc12`, for which the molecule was called inactive.

Turning to `CN(C)CCOC(C)(c1ccccc1)c1ccccn1` (stereo not given), the call was inactive.

With `c1ccc2[nH]cnc2c1`, the molecule was called inactive.

As to `CC=Cc1ccc(OC)c(OC)c1`, the result was inactive.

`c1ccc(CCc2ccccc2)cc1`: the AC50 was 169 µM (active).

Regarding `NC(=S)NNC(N)=S`, the molecule was classed as inactive.

Consider `CCOc1ccc(NC(=O)CC(C)=O)cc1`, for which the molecule was called inactive.

Regarding `CC1(C)C2=CCCC(C)(C)[C@]23CC[C@H]1C3`, the outcome was inactive.

For the molecule `OCC(O)c1ccccc1` (stereo not given), the molecule was called inactive.

Turning to `C1=CC2C3C=CC(C3)C2C1` (stereo not given), the molecule was classed as inactive.

In the case of `NCc1ccco1`, the outcome was inactive.

Turning to `CCCCCCCCCCCCCC(=O)OCC(O)CO` (stereo not given), the result was inactive.

For `O=C1OC2(c3ccccc31)c1ccc(O)c(Br)c1Oc1c2ccc(O)c1Br`, the molecule was classed as inactive.

As to `Cc1cc(C)nc(NS(=O)(=O)c2ccc(N)cc2)n1`, the call was inactive.

As for `CC1C2CC(CC2C2CCCC(O)C2)C1(C)C` (stereo not given), the outcome was inactive.

Regarding `Nc1c(Cl)cc(Cl)cc1[N+](=O)[O-]`, the outcome was inactive.

In the case of `CC(=O)NCCO`, the outcome was inactive.

As to `Nc1ccc(N)c2c1C(=O)c1ccccc1C2=O`, the result was inactive.

Take `O=C(O)c1cc(C(=O)O)cc([N+](=O)[O-])c1`: the molecule was classed as inactive.

`Cc1cccc(Nc2ccccc2)c1`: the AC50 is 127 µM (active).

Turning to `C#CC(C)(O)CC(C)C` (stereo not given), the result was inactive.

On to `CCCCCC(=O)CC`, for which the molecule was classed as inactive.

`OC[C@H]1O[C@@H](Oc2ccc(O)cc2)[C@H](O)[C@@H](O)[C@@H]1O`: the molecule was called inactive.

In the case of `CCCSc1ccc2nc(NC(=O)OC)[nH]c2c1`, the molecule was classed as inactive.

Take `COc1ccc(CCC(C)=O)cc1`: the result was inactive.

Take `O=Cc1ccccc1S(=O)(=O)O`: the molecule was called inactive.

Consider `C=C1CC[C@H](O)C/C1=C/C=C1\CCC[C@]2(C)[C@@H]([C@H](C)/C=C/[C@H](C)C(C)C)CC[C@@H]12`, for which the molecule was called inactive.

Turning to `ON=C1CCCCC1`, the molecule was called inactive.

`IC(I)I`: the molecule was classed as inactive.

In the case of `CCCC(=O)c1ccccc1`, the outcome was inactive.

Consider `CCOc1ccc(N=Nc2ccc(C=Cc3ccc(N=Nc4ccc(OCC)cc4)cc3S(=O)(=O)O)c(S(=O)(=O)O)c2)cc1`, for which the molecule was called inactive.

With `C=C1C[C@]23C[C@@]1(O)CC[C@H]2[C@@]12C=C[C@H](O)[C@@](C)(C(=O)O1)[C@H]2[C@@H]3C(=O)O`, the result was inactive.

For `O=[N+]([O-])c1cccc(Cl)c1`, the outcome was inactive.

Take `C=CC(C)C#N` (stereo not given): the molecule was classed as inactive.

As for `Cc1cc(CCC(=O)OCCOCCOCCOC(=O)CCc2cc(C)c(O)c(C(C)(C)C)c2)cc(C(C)(C)C)c1O`, the result was inactive.

Consider `Cc1ccc(S(=O)(=O)Oc2ccc(N=Nc3ccc(-c4ccc(N=Nc5c(O)ccc6cc(S(=O)(=O)O)cc(S(=O)(=O)O)c56)c(C)c4)cc3C)cc2)cc1`, for which the result was inactive.

Source of the values: PubChem BioAssay (EPA / NIEHS).
